# In PubChem BioAssay (NCI):
# About 83,000 compounds went through this panel and 20% of them were active in at least one assay; those are over-represented in the sample as a whole.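 Interpretation: 100, growth as untreated; towards 0, rising growth inhibition; 0, no net growth; 0 to -100, cell death. Compounds scoring below 10 were considered active.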 Values without a mark were called inactive. Activity calls are given as the source filed them.
# What was measured:
# Assay in all cases: NCI-60 one-dose screen, 48 h (100 = growth as untreated, 0 = no growth, -100 = all killed)
# Details in all cases: 10 µM unless noted
# SR leukemia = tested on: SR leukemia
# RPMI-8226 leukemia = tested on: RPMI-8226 leukemia
# OVCAR-8 ovarian = tested on: OVCAR-8 ovarian
# OVCAR-5 ovarian = tested on: OVCAR-5 ovarian
# OVCAR-4 ovarian = tested on: OVCAR-4 ovarian
# SK-OV-3 ovarian = tested on: SK-OV-3 ovarian
# IGROV1 ovarian = tested on: IGROV1 ovarian
# OVCAR-3 ovarian = tested on: OVCAR-3 ovarian
# HS 578T breast = tested on: HS 578T breast
# NCI/ADR-RES ovarian = tested on: NCI/ADR-RES ovarian
SMILES,growth (SR leukemia),growth (RPMI-8226 leukemia),growth (OVCAR-8 ovarian),growth (OVCAR-5 ovarian),growth (OVCAR-4 ovarian),growth (SK-OV-3 ovarian) [%],growth (IGROV1 ovarian),growth (OVCAR-3 ovarian),growth (HS 578T breast),growth (NCI/ADR-RES ovarian)
COc1ccc(C(=O)/C=C/c2cc3ccccc3n3nnnc23)cc1,92.3%,98.7%,109%,108%,106%,102,109%,113%,106%,113%
C=C(C)[C@@H]1CC[C@]2(CN)CC[C@]3(C)[C@H](CC[C@@H]4[C@@]5(C)CCCNC(C)(C)[C@@H]5CC[C@]43C)[C@@H]12,-38.7% (active),-43.8% (active),-59.6% (active),-23% (active),-70.9% (active),86.1,-81.9% (active),-85.8% (active),-42.3% (active),-52% (active)
CCOC(=O)Oc1c(OC)cc(C(=O)c2ccc(OC)c(O)c2OC)cc1OC,28%,21%,28.5%,76.6%,75.3%,31.6,41.8%,-1.93% (active),14.7%,-9.66% (active)
CCOC(=O)c1cc(C#N)n2ccc3ccccc3c12,115%,111%,100%,94.2%,95.3%,36.5,99.7%,102%,112%,102%
COc1cc(/C(C)=C(\c2ccc(Cl)cc2)c2ccc(OCCN(C)C)cc2)ccc1F,0.487% (active),12.2%,73.9%,75.3%,45.9%,111,35.3%,59.4%,71.7%,69.4%
CC(=O)Oc1ccc(/C=N/NC(N)=S)nc1,27.9%,88.7%,46.3%,110%,56%,88,92.3%,68%,127%,41.9%
O=C(Nc1ccc(-c2ccc3c(c2)NC(=O)/C3=C\c2ccc[nH]2)cc1)NC1CC1,34.8%,87%,109%,105%,98.3%,118,96.6%,107%,97.1%,105%
COc1cc2oc(-c3cccc(C(=O)Nc4ccc(Br)cc4)c3)cc(=O)c2c(OC)c1OC,18.4%,8.6% (active),40.5%,61%,57.6%,69.4,52.3%,76%,65.2%,45.7%
C[C@H](c1nc2ccc(N)cc2[nH]1)[C@H]1CC[C@H]2[C@@H]3CCC4=CC(=O)CC[C@]4(C)[C@H]3CC[C@]12C,44.4%,64.5%,91.4%,102%,88.1%,91.2,85.1%,91.5%,87.3%,89%
O=C(/C=C/c1ccc(F)cc1)c1ccc(NC(=O)N2CCN(c3cc4c(cc3F)c(=O)c(C(=O)O)cn4C3CC3)CC2)cc1,71.9%,98.6%,90.8%,96.9%,98.2%,99.4,89.5%,97.6%,90.3%,100%
COc1ccc2[nH]c(=O)c(CN3CCN(c4nccc(-c5ccc(Cl)cc5)n4)CC3)cc2c1,70.3%,73.6%,66%,98.5%,71.4%,94.9,106%,100%,72.9%,82.4%
CCC(CC)NCC(C)(C)O,93.4%,107%,99%,108%,105%,110,98%,119%,107%,106%
O=C(Cc1ccccc1)NNc1nc(Cl)nc(N2CCN(C(c3ccccc3)c3ccccc3)CC2)n1,10.7%,101%,91.8%,94.8%,106%,105,64.5%,101%,98.9%,102%
